PubChem BioAssay (NCI)
About 83,000 compounds went through this panel and 20% of them were active in at least one assay; those are over-represented in the sample as a whole.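 How to read the values: 0–100, growth inhibition (40 = 60% inhibited); 0, no net growth; -100 to 0, cell death (-40 = 40% of starting cells died; -100 = all dead).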 Activity calls are given as the source filed them. The calls were made as follows: active = growth percent below 10; inactive = the rest.

Legend:
Test in all cases: NCI-60 one-dose screen, 48 h (100 = growth as untreated, 0 = no growth, -100 = all killed)
Conditions in all cases: 10 µM unless noted
[1] = tested on: T-47D breast
[2] = tested on: BT-549 breast
[3] = tested on: MDA-MB-435 melanoma
[4] = tested on: SW-620 colon
[5] = tested on: MCF7 breast
[6] = tested on: HCT-116 colon
[7] = tested on: HCC-2998 colon
[8] = tested on: KM12 colon

Measured: growth

COC(=O)c1ccc2c(c1)c1c(C)c3ccncc3c(C)c1n2C
active: [5] 8.59%
inactive: [1] 29.7% | [2] 43.5% | [3] 28.3% | [4] 21% | [6] 10.9% | [7] 61.5% | [8] 23.2%

CCOC(=O)c1c(C)nc2c(c1N)CC(=O)N2Cc1cc(OC)c(OC)c(OC)c1
inactive: [1] 28.7% | [2] 48.7% | [4] 33.4% | [5] 26.9% | [6] 20.5% | [7] 65.6% | [8] 30.1%
active: [3] 4.24%

Nc1c(C(=O)Nc2ccncc2)sc2nc3c(cc12)CCCCC3
inactive: [1] 25.7% | [2] 50.4% | [3] 67% | [4] 105% | [5] 58.5% | [6] 66.4% | [7] 85.3% | [8] 75.6%

COC(=O)c1nc(-c2ccccc2)oc1S(=O)(=O)N1CCC(C(N)=O)CC1
inactive: [1] 36% | [2] 76.2% | [3] 59.5% | [4] 25.4% | [5] 32% | [6] 43.9% | [7] 104% | [8] 87.8%

O[C@@H](c1cc(C(F)(F)F)nc2c(C(F)(F)F)cccc12)[C@H]1CCCCN1
inactive: [1] 43.1% | [2] 66.1% | [3] 73.1% | [4] 73.7% | [5] 36.3% | [6] 36.1% | [7] 80.5% | [8] 50.1%

CC(C)CCSc1nc(Nc2ccccc2)c(C#N)c(-c2ccccc2)n1
inactive: [1] 58.3% | [2] 62.1% | [3] 94% | [4] 56.9% | [5] 45.6% | [6] 27.5% | [7] 46.3% | [8] 89.9%

N#Cc1nc(-c2ccc(F)cc2)oc1S(=O)(=O)N1CCN(c2ccc(F)cc2)CC1
inactive: [1] 85.8% | [2] 103% | [3] 86.8% | [4] 19% | [5] 40.9% | [6] 46.7% | [7] 109% | [8] 102%

O=C(Nc1ncc(Cc2ccccc2Cl)s1)c1cccs1
active: [3] 3.49%
inactive: [1] 56.1% | [2] 68.7% | [4] 58.6% | [5] 46.3% | [6] 58.1% | [7] 72.8% | [8] 29.3%

COc1ccc(-c2ccc(=O)oc2C#Cc2cc(OC)c(OC)c(OC)c2)cc1O
active: [2] -16.9% | [3] -78% | [4] -30.3% | [5] 3.79% | [6] -30.4% | [8] 3.09%
inactive: [1] 38.8% | [7] 221%

Nc1ncnc2c1c(-c1ccc(Oc3ccccc3)cc1)nn2CC1SSCC1O (stereo not drawn)
active: [1] 7.22% | [3] -0.185%
inactive: [2] 82% | [4] 78.7% | [5] 16% | [6] 43.8% | [7] 80.4% | [8] 46.5%

Cn1cc(-c2nonc2-c2c[nH]c3ccccc23)c2ccccc21
active: [3] -45.3% | [6] 5.44% | [8] 7.64%
inactive: [1] 25.9% | [2] 18.7% | [4] 22.4% | [5] 14.3% | [7] 11.1%

CC(=O)Nc1c(Cl)cc(Cl)c2c1Cc1cc([N+](=O)[O-])ccc1-2
inactive: [1] 70.6% | [2] 92.7% | [3] 85.9% | [4] 80.6% | [5] 76.8% | [6] 45.8% | [7] 94.3% | [8] 86.4%

Cc1ccc(-c2nc(C(Cl)Cl)nc3cc(C)nn23)cc1
active: [4] -28.5% | [6] 6.95% | [7] -69.3% | [8] -9.44%
inactive: [1] 40.9% | [2] 55.5% | [3] 12% | [5] 20.6%

C[C@@H]1O[C@@H](O[C@@H]2C[C@H](c3ccc4c(c3O)C(=O)C3=C(C4=O)[C@@]4(O)C(=O)C[C@](C)(O)C[C@@]4(O)C=C3)O[C@H](C)[C@H]2O)C[C@H](O)[C@@H]1O
inactive: [1] 93.8% | [2] 100% | [3] 103% | [4] 95% | [5] 91.8% | [6] 98.9% | [7] 102% | [8] 99.7%

CC/C=C\C/C=C/C=C1/C(=O)C=C[C@@H]1C/C=C\CCCC(=O)OC
active: [2] -21.9% | [3] -39.3% | [4] -14.3% | [6] -76.1%
inactive: [1] 16.7% | [5] 18.6% | [7] 62% | [8] 20.4%

O=C(CCCCNC(=O)c1cc(=O)c(O)co1)Nc1ccccc1
inactive: [1] 34.6% | [2] 98.4% | [3] 98.1% | [4] 45.8% | [5] 66.1% | [6] 30% | [7] 110% | [8] 99.7%

O=C(Nc1nc(C(=O)N2CCN(C(c3ccccc3)c3ccccc3)CC2)cs1)c1ccc(NC2CCCCC2)c([N+](=O)[O-])c1
inactive: [1] 60% | [2] 82.5% | [3] 91% | [4] 91.4% | [5] 81.3% | [6] 82.6% | [7] 72.7% | [8] 91.4%

O=C1CCC(C(=O)NN(c2ccccc2)c2ccccc2)N1 (stereo not drawn)
inactive: [1] 103% | [2] 30.2% | [3] 93.8% | [4] 100% | [5] 98% | [6] 15.5% | [7] 110% | [8] 87.3%

Clc1ccc(-c2nc(-c3c[nH]c4ncccc34)cs2)cc1
inactive: [1] 62.4% [100 µM] | [2] 47.2% [100 µM] | [3] 89.2% [100 µM] | [4] 74.3% [100 µM] | [5] 66.7% [100 µM] | [6] 38.6% [100 µM] | [7] 90.2% [100 µM] | [8] 76.1% [100 µM]

CC(C)CN1CC(C(=O)Nc2ccc3c(c2)-c2ccccc2C3)CC1=O (stereo not drawn)
inactive: [1] 61.5% [50 µM] | [2] 65% [50 µM] | [3] 90.2% [50 µM] | [4] 93.3% [50 µM] | [5] 52.9% [50 µM] | [6] 64.1% [50 µM] | [7] 64.4% [50 µM] | [8] 74% [50 µM]

COc1ccc(Cl)cc1Nc1nc(C(F)(F)F)ccc1C(=O)N/N=C/c1ccccc1Cl
inactive: [2] 13.3% | [3] 26.9% | [6] 14.2%
active: [1] -22.5% | [4] 7.18% | [5] -8.68% | [7] -11.2% | [8] 7.71%

COc1ccc(NC(=O)c2cccc(C3CCc4c(cc(OC)c(OC)c4OC)O3)c2)cc1 (stereo not drawn)
active: [3] -10.5%
inactive: [1] 16% | [2] 25.9% | [4] 29% | [5] 11.3% | [6] 14.6% | [7] 50.7% | [8] 18.2%

CC(=O)c1c(Nc2ccc(F)c(F)c2F)[nH]c2c(F)cc(F)cc2c1=O
active: [1] -14.3% | [2] 2.13% | [3] -14.4% | [4] 7.98% | [5] 0.843% | [6] 3.09% | [7] 7.96% | [8] 2.32%

CN1CCN(Cc2ccc(NC(=O)c3cncc(C#Cc4cnn5ccccc45)c3)cc2C(F)(F)F)CC1
inactive: [1] 35.5% | [2] 41%
active: [3] 6.02% | [4] -14.3% | [5] 0.711% | [6] 4.92% | [7] -19.1% | [8] 0.221%

O=C(CSc1nc2ccc([N+](=O)[O-])cc2[nH]1)Nc1cccc([N+](=O)[O-])c1
inactive: [1] 16.2% | [2] 59% | [3] 43.8% | [4] 73.8% | [5] 52.8% | [6] 33.6% | [7] 62.9% | [8] 57.4%

O=C1/C(=C/c2ccccc2[N+](=O)[O-])COc2ccc(O)cc21
inactive: [1] 18% | [2] 26.7% | [5] 10.9% | [7] 29% | [8] 25.4%
active: [3] -34.2% | [4] -57.8% | [6] -13.8%

O=C(OC[C@@H]1CO1)c1cccc2c(=O)c3ccccc3[nH]c12
active: [1] -9.67% | [2] -31.6% | [3] -81.7% | [4] -24.7% | [5] 0.0356% | [6] 2.66% | [7] -66.2% | [8] -65.5%

CC(C)[C@@]12C[C@@H](OC(=O)COC(=O)c3ccccc3)[C@@](C)(O1)[C@@H]1CC[C@@H](C)[C@H]1[C@@H]2OC(=O)/C=C/c1ccccc1
inactive: [1] 60.1% | [2] 22.9% | [3] 99.8% | [4] 100% | [5] 81.9% | [6] 83.6% | [7] 97.2% | [8] 94.9%

C#CCOc1cccc(-c2ncc3cc(NC(=O)CCl)ccc3n2)c1
active: [1] -26.7% | [2] -49.3% | [3] 2.74% | [4] -58.3% | [5] -21.6% | [6] -26.9% | [7] -7.49%
inactive: [8] 14.2%

Nc1c(C(=O)Nc2cccc3ncccc23)sc2nc3c(cc12)C(=O)CCC3
inactive: [1] 49.3% | [2] 55.2% | [4] 39.1% | [5] 25.2% | [6] 44.1% | [7] 75.8% | [8] 46.5%
active: [3] -18.2%

O=C(Cn1nnc2ccccc21)N/N=C/c1ccccc1F
inactive: [1] 92% | [2] 101% | [3] 102% | [4] 96.7% | [5] 89.9% | [6] 101% | [7] 115% | [8] 91.9%
